Results on 40 compounds are retold here after PubChem BioAssay (NCATS).

Results filed as inconclusive are left out. The source made the active and inactive calls. Calls come from the whole dose curve; as a rule, active = well fitted inhibition curve with a large enough effect; inconclusive = small, poorly fitted or top-dose-only effect; inactive = no such curve, though single readings can be large or run the other way.
% is set by controls: 0 for no effect and ±100 for the full control effect; potency is the fitted concentration of half-maximal effect.

The assay deals with Rap guanine nucleotide exchange factor 4 (Homo sapiens) (UniProt Q8WZA2). The experiment in a line: Confirmatory qHTS for antagonist of cAMP-regulated guanine nucleotide exchange factor 4 (EPAC2) (AID 1645885). Note: nearly all actives have a fitted effect of over 25% in size. The following applies: EPAC2 Rap1B-BODIPY-GDP exchange fluorescence, biochemical; series mostly up to 12.7 µM; activity change, negative = inhibition: at the top concentration.
Sequence of Rap guanine nucleotide exchange factor 4 (Homo sapiens) (Q8WZA2 whole entry, looked up): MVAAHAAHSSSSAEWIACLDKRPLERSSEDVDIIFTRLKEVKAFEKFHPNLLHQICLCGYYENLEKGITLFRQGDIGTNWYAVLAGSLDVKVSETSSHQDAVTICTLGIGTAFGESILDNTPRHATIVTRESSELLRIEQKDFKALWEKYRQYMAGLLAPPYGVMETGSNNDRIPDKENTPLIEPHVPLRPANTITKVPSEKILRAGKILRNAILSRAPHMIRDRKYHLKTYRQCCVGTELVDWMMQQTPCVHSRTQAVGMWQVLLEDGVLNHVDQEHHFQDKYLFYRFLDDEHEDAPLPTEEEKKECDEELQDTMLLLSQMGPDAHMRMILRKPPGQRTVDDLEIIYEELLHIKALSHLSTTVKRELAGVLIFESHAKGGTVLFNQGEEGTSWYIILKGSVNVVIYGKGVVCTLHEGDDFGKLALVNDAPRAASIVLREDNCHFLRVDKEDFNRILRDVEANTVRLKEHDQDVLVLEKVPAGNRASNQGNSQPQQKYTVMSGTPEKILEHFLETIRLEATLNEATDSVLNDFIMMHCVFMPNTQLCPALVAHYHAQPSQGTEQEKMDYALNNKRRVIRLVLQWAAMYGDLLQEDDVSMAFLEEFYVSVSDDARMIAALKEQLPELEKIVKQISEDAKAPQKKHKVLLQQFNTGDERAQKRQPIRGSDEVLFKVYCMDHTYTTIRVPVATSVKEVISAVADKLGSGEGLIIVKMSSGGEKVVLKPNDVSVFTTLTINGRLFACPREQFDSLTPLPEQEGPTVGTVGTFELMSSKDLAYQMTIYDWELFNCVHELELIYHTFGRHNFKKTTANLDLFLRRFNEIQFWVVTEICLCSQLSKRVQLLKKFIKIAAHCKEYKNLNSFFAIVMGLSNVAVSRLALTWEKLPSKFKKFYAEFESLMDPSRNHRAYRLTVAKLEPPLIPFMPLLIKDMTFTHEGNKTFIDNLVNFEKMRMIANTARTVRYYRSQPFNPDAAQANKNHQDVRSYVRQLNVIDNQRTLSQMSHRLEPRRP
As to `CCOP(=O)(OCC)C(Cc1ccccc1)N=C(c1ccccc1)c1ccccc1` (stereo not given), the “activity change, negative = inhibition” value was -24.9% (inactive). As to `Cc1cc(Br)cc(Cl)c1OC(=O)c1ccncc1`, the Potency was 37.9 µM (active). For the compound `O=C(CCC1N=C2c3ccccc3N=C(SCc3ccc(Cl)cc3)N2C1=O)NCc1cccs1` (stereo not given), the “activity change, negative = inhibition” value is 0.998% (inactive). With `COc1ccc(N=C2SC(C(=O)Nc3ccc(C(=O)O)cc3)CC(=O)N2Cc2cccs2)cc1` (stereo not given), the “activity change, negative = inhibition” value was -14.8% (inactive). For `C=CCc1cccc(CNc2c(C)cc(C)cc2C)c1O`, the “activity change, negative = inhibition” value is 2.26% [at 114 µM] (inactive). The same measure, in the same setting: the result for `CCOc1cc(-c2c(C#N)c(N)nc3c2CCCC3C)ccc1O` (stereo not given) reads -36.4% [at 114 µM] (inactive). As to `COc1ccc(OC)c(N2C(=O)[C@@H]3C(c4ccccc4Cl)=NO[C@@H]3C2=O)c1`, the Potency is 6.01 µM (active). In the case of `Cc1nn(CCc2nn[nH]n2)c2nc(-c3ccc(Br)cc3)cc(C(F)(F)F)c12`, the “activity change, negative = inhibition” value was 27.6% [at 114 µM] (inactive).

As for `O=C(C=Cc1ccccc1)c1c[nH]c2ccccc2c1=O`, the “activity change, negative = inhibition” value was -3.57% (inactive). On the same count and under the same terms, with `CCOc1ccc(/C=C/C(=O)c2c(O)c3ccccc3oc2=O)cc1` the figure was 70.1% [at 114 µM] (inactive). The same measure, in the same setting: with `COc1cc(O)c(C=NN2C(=O)CSC2=S)c(OC)c1` the figure was -11.9% [at 114 µM] (inactive). Consider `Cc1ccc(CN(C(=O)COc2cccc([N+](=O)[O-])c2)c2ccccn2)cc1`, for which the outcome is “inactive [at 12.7 µM]”. For `N#C/C(=C/c1cccn1-c1cccc(C(=O)O)c1)c1ccc(F)cc1`, the “activity change, negative = inhibition” value is -6.95% (inactive).

With `CCN=C1S/C(=C\c2ccc(-c3cccc(C(=O)O)c3)o2)C(=O)N1CC`, the “activity change, negative = inhibition” value is 75.3% [at 114 µM] (inactive). Regarding `O=C(Nc1cc(C(F)(F)F)ccc1Cl)c1nc2ccccc2nc1N1CCCCC1`, the outcome is “inactive [at 12.7 µM]”. Regarding `CC1(Cc2cc(Cl)ccc2C(F)(F)F)C(=O)Nc2cc(F)ccc21` (stereo not given), the “activity change, negative = inhibition” value is -3.12% (inactive). As to `COC1=CC(=O)C(C2CC(=O)c3c(O)cc(O)cc3O2)=CC1=O` (stereo not given), the “activity change, negative = inhibition” value is 0.128% (inactive). Still for that read-out and setting: the result for `O=C(O)C/C(=C\c1cc(Cl)c2c(c1)OCO2)c1nc2ccccc2s1` reads -5.25% (inactive); that for `O=C1C=CC(c2ccccc2)(c2ccccc2)CC1`, -27.4% (inactive). For `COc1ccccc1C(=O)Nc1nnc(SCc2cc(=O)c3ccccc3[nH]2)s1`, the outcome is “inactive [at 12.7 µM]”.

Regarding `CC(C)(C)NC(=O)NC(=O)CN1CCN(S(=O)(=O)c2ccc3c(c2)CCCC3)CC1`, the “activity change, negative = inhibition” value is -13.7% (inactive).

Consider `CC(C)CCNc1nc(-c2ccco2)c2c(c1C#N)CCCC2`, for which the “activity change, negative = inhibition” value is -26.4% [at 114 µM] (inactive).

Regarding `CC1=Nc2ccccc2N=C(NC(=O)/C=C/C(=O)O)C1c1ccccc1` (stereo not given), the Potency was 0.0675 µM (active). Regarding `CCOC(=O)N(C)c1c(CC)nc2c(OCc3ccc(C(F)(F)F)cc3)cccn12`, the “activity change, negative = inhibition” value is 64.6% [at 114 µM] (inactive). Same read-out and setting: the result for `CC(=Cc1ccccc1)C=C1SC(=S)N(CCCC(=O)Nc2ccc(C(=O)O)cc2)C1=O` reads -12.1% [at 114 µM] (inactive). Same read-out and setting: with `O=C(Cn1ncc(Cl)c(Cl)c1=O)NC(=O)NC1CCCCC1` the figure was -3.4% (inactive); with `CC(=O)c1sc2nc(-c3ccco3)ccc2c1N`, 4.33% [at 114 µM] (inactive); with `COc1ccc(C(CCN(Cc2ccc(OC)c(OC)c2)C(C)=O)C(C)C)cc1` (stereo not given), 24% [at 114 µM] (inactive).

For the compound `CCOP(=O)(OCC)C(Cc1ccc(OC)c(OC)c1)N=C(c1ccccc1)c1ccccc1` (stereo not given), the “activity change, negative = inhibition” value was -17.3% (inactive). On to `Cc1onc(-c2c(F)cccc2Cl)c1C(=O)OCc1cnc(Cl)s1`, for which the Potency was 26.9 µM (active). As to `Cc1ccc(C)n1-c1ccc(C(=O)/C=C/N(C)C)cc1`, the “activity change, negative = inhibition” value is 1.97% (inactive). As to `O=C(COC(=O)c1ccc2c(c1)C(=O)N(Cc1ccncc1)C2=O)Nc1ccccc1[N+](=O)[O-]`, the “activity change, negative = inhibition” value is -9.1% [at 114 µM] (inactive). Regarding `CCN(C(=O)c1noc2c1COc1ccc(C)cc1-2)c1cccc(C)c1`, the “activity change, negative = inhibition” value was -27% (inactive). Still for that read-out and setting: the result for `CCOC(=O)N1CCC(Nc2nc3ccccc3n3cnnc23)CC1` reads -3.61% (inactive); that for `C[C@@H]1COC(=O)[C@H](NC(=O)OCC2c3ccccc3-c3ccccc32)C/C=C\C[C@@H](CC(=O)N[C@H](CO)Cc2ccccc2)C(=O)N1`, -9.97% (inactive). As to `COc1ccccc1-n1c(C)c(C(=O)O)c2cc(OC)c3ccccc3c21`, the Potency was 47.8 µM (active). As for `CCOC(=O)C(C)Sc1nc(-c2ccco2)cc(C(F)(F)F)c1C#N` (stereo not given), the “activity change, negative = inhibition” value is -18.2% (inactive). Take `Cc1ccc(C)c(CSC2=NC(C)(C)Nc3ccccc32)c1`: the outcome is “inactive [at 12.7 µM]”. As for `C[C@@H]1ON(C)[C@H]2C[C@H]3c4[nH]c5ccc(-c6ccc7c(c6)OCO7)cc5c4CCN3C(=O)[C@@H]12`, the “activity change, negative = inhibition” value was -14.6% (inactive). Same read-out and setting: the result for `O=C(c1ccc2c(c1)CCCC2)N1CCN(c2nc3ccc(F)cc3s2)CC1` reads 41.3% (inactive).
